Rows were chosen to be rich in hits. Some 11% of all compounds tested hit in one or more screens of this group.
KDM4E inh: qHTS Assay for Inhibitors of Human Jumonji Domain Containing 2E (JMJD2E); AID 2147, 2009; Lysine-specific demethylase 4E (Homo sapiens), B2RXH2; Potency, µM (top dose mostly 57.1 µM), without a hit: at the highest dose activity change, negative = inhibition, hits mostly inhibitors; JMJD2E catalytic domain, FDH-coupled NADH fluorescence (FDH is formaldehyde dehydrogenase); 230,000 compounds, 1.6% hits;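 also: potency is read from the fitted curve at half-maximal effect; 0% = wells with enzyme and -100% = buffer wells without enzyme; nearly all actives have a fitted effect of over 50% in size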
Target sequence (B2RXH2 1-337 limits assumed): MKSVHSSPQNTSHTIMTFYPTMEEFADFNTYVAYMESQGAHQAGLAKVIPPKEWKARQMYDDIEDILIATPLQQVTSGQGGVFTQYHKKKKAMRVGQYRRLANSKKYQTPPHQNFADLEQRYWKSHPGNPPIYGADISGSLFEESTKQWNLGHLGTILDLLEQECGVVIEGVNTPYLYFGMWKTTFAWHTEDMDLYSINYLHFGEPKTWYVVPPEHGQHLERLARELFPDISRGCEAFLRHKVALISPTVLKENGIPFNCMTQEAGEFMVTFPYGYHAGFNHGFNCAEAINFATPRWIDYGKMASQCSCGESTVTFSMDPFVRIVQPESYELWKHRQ
PNC assembly inh: High Content Assay for Compounds that inhibit the Assembly of the Perinucleolar Compartment; activity change (PNC), negative = inhibition, % at 10 µM; AID 2417, 2010; PC3M PTB-GFP, PNC prevalence imaging, 16 h; hits give low values; 140,000 compounds, 3.1% hits;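 active = readout at or below -70, meaning at least 70% loss of cells showing the perinucleolar compartment, a nuclear body marking cancer cells; inconclusive = readout between -30 and a set limit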;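 also: plate controls were DMSO wells for no effect and camptothecin positive control wells for full effect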
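Read-out is percentage of cells bearing a perinucleolar compartment, from automated 20x imaging of fixed, Hoechst-stained PC3M PTB-GFP cells. Cells were seeded 4 h, then exposed 16 h to compound (23 nl of library stock) in duplicate plates.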
ALDH1A1 block: qHTS Assay for Inhibitors of Aldehyde Dehydrogenase 1 (ALDH1A1); Potency, µM (highest dose often 75.3 µM), without a hit: at the highest dose activity, negative = inhibition, usual class: inhibitors; Purified ALDH1A1, NADH fluorescence, propionaldehyde substrate; AID 1030, 2008; 220,000 compounds, 7.3% hits;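 also: potency is read from the fitted curve at half-maximal effect; plate controls were no enzyme wells and a reference inhibitor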
HPGD inh: qHTS Assay for Inhibitors of HPGD (15-Hydroxyprostaglandin Dehydrogenase); 150,000 compounds, 4.3% hits; 15-hydroxyprostaglandin dehydrogenase [NAD(+)] (Homo sapiens), P15428; Potency, µM, for inactives: at the top dose activity change, negative = inhibition, actives largely listed as inhibitors; purified HPGD, NADH fluorescence kinetic, PGE2 substrate; also: potency is read from the fitted curve at half-maximal effect
Target sequence (P15428 whole entry, looked up): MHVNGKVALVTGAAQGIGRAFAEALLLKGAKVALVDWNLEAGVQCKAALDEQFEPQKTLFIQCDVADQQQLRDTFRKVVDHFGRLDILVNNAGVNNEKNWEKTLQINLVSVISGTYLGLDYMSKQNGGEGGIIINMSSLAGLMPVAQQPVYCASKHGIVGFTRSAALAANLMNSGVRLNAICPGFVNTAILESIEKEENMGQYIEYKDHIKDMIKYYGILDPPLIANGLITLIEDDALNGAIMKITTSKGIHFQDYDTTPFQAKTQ
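NADH formation kinetics: reaction with 30 uM PGE2 and 1 mM NAD+ (final), 20 nM enzyme, Tris-HCl pH 8 with Tween 20, after 15 min compound preincubation at room temperature. Fluorescence change, last versus first of five reads.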
Numbers without * were called inactive; ? = inconclusive; · = no result shown; [ ] = dose if it differs, or a comment. Unless noted, calls follow the shape of the dose curve; as a rule, active = well fitted inhibition curve with a large enough effect (not every such curve was filed as active); inconclusive = small, poorly fitted or top-dose-only effect, or another doubt; inactive = no such curve, though single readings can be large or run the other way. Unless noted, % is scaled to controls: 0 for no effect and ±100 for the full control effect.

SMILES	KDM4E inh	PNC assembly inh	ALDH1A1 block	HPGD inh
CCCCC(=O)NC(=S)NNC(=O)CC	?	-94.1*	22.4µM*	-12.3%
CNC(=S)NNC(=O)c1noc(C)c1C(=O)N1CCN(C(c2ccccc2)c2ccccc2)CC1	4.6%	·	-0.9%	·
Nc1nc(NCCCN2CCOCC2)nc(Nc2ccccc2F)c1[N+](=O)[O-]	7.1%	·	·	·
Cc1cc(/C=N/Nc2nc(N3CCOCC3)nc(N3CCOCC3)n2)c(C)n1-c1ccccc1	35.5µM*	·	?	·
C[C@@H]1CCCN(C[C@@H](O)CN2CCCc3ccccc32)C1	·	·	-0.7%[13.5 µM]	-12.3%
Cc1sc(NC(=O)C2CCCC2)c(C#N)c1C	-9.3%	?	14.1µM*	10µM*
COc1ccc(C(=O)NNC(=O)C(C)NC(=O)c2ccccc2NC(=O)c2ccco2)cc1 (centres undefined)	-4.4%	-93.4*	1.8%	-14.9%
Cc1ccc(-n2c(C)cc(C=C3C(=O)CC(C)(C)CC3=O)c2C)cc1	-5.6%	9.8	0.891µM*	?
O=C1C(=O)N(CCN2CCOCC2)C(c2ccccn2)/C1=C(/O)c1ccc(F)cc1 (centres undefined)	?	22.7	25.1µM*	-4.6%
CCNc1ncc2nc(-c3ccc(Cl)cc3)c(=O)n(Cc3cccc(OC)c3)c2n1	·	·	1.5%	·
COC(=O)C1NN=C(C(=O)c2ccc(Cl)cc2)C1c1ccc(OC)cc1 (centres undefined)	-0.7%	1.7	25.1µM*	-18.1%
O=C1CCCc2c1sc1nc3n(c(=O)c21)CCCCC3	?	-25.9	?	-18.4%
COC(=O)c1[nH]c2c(c1C)C(=O)CC(c1ccccc1)C2 (centres undefined)	-1.1%	-110.9*	4.8%	-5.7%
O=C(CN1CCN(S(=O)(=O)c2ccc(Br)cc2)CC1)Nc1ccccc1F	5.3%	18.3	28.2µM*	-16.0%
COC(=O)N/N=C/c1cc(C)n(-c2ccc(Br)cc2)c1C	25.1µM*	·	?	·
COc1ccc(/C=N/NC(=O)CCn2cnc(-c3ccccc3)c2-c2ccccc2)cc1	-2.8%	-108.4*	?	-5.2%
CC(=O)N1CCC(=NNC(=O)CSc2cc(C)c(Br)cc2C)CC1	0.3%	?	?	25.1µM*
O=C(Cn1c(=O)oc2cc(S(=O)(=O)N3CCCC3)ccc21)N1CCc2ccccc2C1	-3.9%	5.3	11.2µM*	-8.6%
CN(CC(=O)c1c(N)n(C)c(=O)n(C)c1=O)c1ccccc1	-1.7%	·	8.3%	·
CCC(CC)C(=O)Nc1cccc(C(=O)NCCc2ccccc2)c1	4.6%	·	12.1%	·
CC/C(C)=N\N=C\c1c(O)n(CC)c2cc(C3=NNC(=O)CC3)ccc12	?	-11.4	?	31.6µM*
O=c1c2cn[nH]c2[nH]c(=S)n1-c1ccccc1	-8.3%	?	?	28.2µM*
Cc1cccc(NC(=S)NNC(=O)COc2ccc(Cl)cc2Cl)c1	-1.8%	65.2	6.31µM*	?
COc1ccccc1N1CCN(C(=O)CSc2nc3ccccc3o2)CC1	-2.0%	-81.9*	8.91µM*	-3.0%
N#Cc1sc(C(N)=O)c(-c2ccccc2)c1-c1ccccc1	5.6%	·	?	·
SMILES	KDM4E inh	PNC assembly inh	ALDH1A1 block	HPGD inh
O=C(CNc1ccc2c(c1)OCO2)N/N=C\c1cn(Cc2ccccc2)c2ccccc12	-12.4%	-20.2	4.47µM*	-15.8%
CCN(CC)S(=O)(=O)c1ccc(NC(=S)NC(=O)CC(C)C)cc1	5.3%	-83.0*	-12.7%	-14.8%
CC1=NN(c2ccccc2)C(=O)/C1=C\c1ccc(Br)s1	3.16µM*	-22.5	7.94µM*	28.2µM*
COC(=O)c1nnn(-c2nonc2N)c1CSc1ccccn1	-2.3%	?	?	-0.8%
Cc1cc(C)cc(N2C(=O)CC(Sc3nnnn3-c3ccccc3)C2=O)c1 (centres undefined)	-7.5%	35.5	14.1µM*	?
COc1ccc(NC(=O)c2cn(CCC#N)nc2-c2cccs2)cc1	8.6%	8.3	10.0%	5.0%
COC1=C(OC)C(=O)c2ccccc2C1=O	11.2µM*	·	14.1µM*	?
CN1CC=C2C(C#N)=C(N)C(C#N)(C#N)C(CCc3ccccc3)C2C1 (centres undefined)	?	-14.3	?	?
COC(=O)Cc1ccc(NC(=S)NCc2ccc(F)cc2)cc1	4.1%	?	-42.0%	·
COc1ccc(-c2cc(C(=O)N3CCCc4ccccc43)no2)cc1	2.4%	-13.2	3.98µM*	-24.1%
O=C(CCCOc1ccc(Cl)cc1Cl)NCC1CCCO1 (centres undefined)	-3.0%	-8.9	?	11.2µM*
CCOC(=O)C1=C(CSc2nc(C)cc(C)c2C#N)OC(N)=C(C#N)C1c1cccs1 (centres undefined)	?	?	14.1µM*	-18.8%
COc1ccc(CN(C(=O)c2ccc(-c3ccccc3)[nH]2)C(C(=O)NCC2CCCO2)c2ccc(C)o2)cc1 (centres undefined)	?	74.3	10µM*	?
CCOC(=O)CSc1nc2ccccc2c(=O)n1Cc1ccco1	-0.5%	-3.7	?	-4.9%
NS(=O)(=O)c1ccc(CCNC(=O)NC2(C(F)(F)F)Oc3ccccc3O2)cc1	-26.9%	-100.0*	7.7%	-11.8%
O=C(O)C1CC=CCC1C(=O)Nc1ccc(N2CCN(Cc3ccccc3)CC2)cc1 (centres undefined)	-5.5%	-26.7	?	-8.3%
Cc1ccc(N=N/C(=C\O)C(=O)c2ccncc2)cc1	-10.6%	62.4	3.98µM*	-20.8%
CCOc1ccc(C2C(C#N)=C(N)SC(N)=C2C#N)cc1OCC	-8.9%	34.2	?	22.4µM*
CCCc1cc(=O)[nH]c(SCC(=O)CSc2nc(CCC)cc(=O)[nH]2)n1	-2.8%	-20.6	14.1µM*	-10.9%
COCCSc1ccccc1C(=O)N1CCN(c2ccccc2)CC1	4.0%	·	6.7%	·
CC(C)CC(NC(N)=O)C(=O)NCCc1ccc(Cl)cc1Cl (centres undefined)	-22.3%	·	3.2%	·
Cc1ccn(C(=O)c2ccc(NC(=O)CC(C)C)cc2)n1	-13.7%	·	2.0%	·
COc1ccc(C(=O)N/C(=C\c2cn(C)c3ccccc23)C(=O)OCCN(C)C)cc1	-1.5%	·	2.9%	·
CCOc1cc(C=O)cc(Br)c1OCC(=O)NCCc1ccccc1	-8.3%	·	6.31µM*	·
O=[N+]([O-])c1ccc(O)c(/C=N/Nc2nc3ccccc3[nH]2)c1	?	-92.8*	?	-16.7%
SMILES	KDM4E inh	PNC assembly inh	ALDH1A1 block	HPGD inh
COc1ccc(Nc2c([N+](=O)[O-])ccc3c2=NC2(CCCCC2)N=3)cc1	?	·	7.08µM*	·
CCc1ccc(C(=O)N2CCCC2)s1	2.8%	?	?	15.8µM*
O=C(CN1CCCc2ccccc21)NC(=O)NCc1ccccc1	-2.8%	·	·	·
COCC(=O)N1CCC[C@@]2(CCN(C(=O)Nc3ccc(OC)cc3)C2)C1	·	·	1.0%	-5.6%
COc1ccc(CCNC(=O)c2csc3c2CCCC3)cc1	-7.5%	·	0.794µM*	·
O=C(O)CNS(=O)(=O)c1ccc(C2CCCCC2)cc1	-5.3%	·	0.3%	·
C=CCn1c(CNC(=O)c2ccco2)nnc1SCC(=O)N1c2ccccc2Sc2ccccc21	-7.2%	-19.6	0.562µM*	-10.2%
CC(C)OCCCNC(=O)NC(=O)c1ccc(Cl)cc1	8.2%	·	10.9%	·
Cc1nn(-c2cc(N3CCCCC3)ccc2[N+](=O)[O-])c(=O)c2ccccc12	-0.9%	-18.9	-10.0%	-14.9%

Source: PubChem BioAssay (National Center for Advancing Translational Sciences (NCATS))
